CYP2C9 inhib: blockers of cytochrome P450 2C9 activity – biochemical, luminescence, ADME assay, primary screen. CYP2C9 Supersomes, luciferin-H conversion. inhibition, % at 5 µM. 96,000 compounds, 20% hits. AID 777, 2007;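 active = blocking of liver enzyme CYP2C9 beyond about 50% at 5 µM, limit read from the data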
CYP2C19 activ: human CYP2C19 activators, primary screen, biochemical, luminescence | activation factor at 5 µM | recombinant CYP2C19, luciferin-H EGE luminescence; hits give high values; 0 = fully inhibited enzyme, 1 = untreated enzyme | AID 1025, 2008 | 96,000 tested, under 10 active | Cytochrome P450 2C19 (Homo sapiens), P33261;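 active = activation factor of at least 2 at 5 µM in the primary screen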
Target sequence (P33261 whole entry, looked up): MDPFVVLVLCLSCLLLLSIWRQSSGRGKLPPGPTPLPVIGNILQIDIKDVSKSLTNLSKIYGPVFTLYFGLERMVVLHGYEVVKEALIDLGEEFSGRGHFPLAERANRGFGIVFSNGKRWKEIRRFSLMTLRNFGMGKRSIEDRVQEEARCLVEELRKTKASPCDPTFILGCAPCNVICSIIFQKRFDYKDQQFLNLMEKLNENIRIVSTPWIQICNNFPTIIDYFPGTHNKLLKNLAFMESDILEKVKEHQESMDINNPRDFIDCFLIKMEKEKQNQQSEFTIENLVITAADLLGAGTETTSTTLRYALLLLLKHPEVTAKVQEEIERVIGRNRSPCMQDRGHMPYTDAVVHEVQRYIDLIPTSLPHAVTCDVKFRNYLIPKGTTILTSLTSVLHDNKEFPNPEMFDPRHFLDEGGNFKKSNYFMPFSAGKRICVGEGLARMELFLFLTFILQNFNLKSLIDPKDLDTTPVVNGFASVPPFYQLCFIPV
PLK1 inh: human PLK1 kinase inhibitors, primary screen, biochemical, TR-FRET. recombinant PLK1 kinase, TR-FRET peptide phosphorylation. inhibition, % at 10 µM. Serine/threonine-protein kinase PLK1 (Homo sapiens), P53350. 97,000 compounds, 0.53% hits;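 active = inhibition of 50% or more in the single-concentration screen; inactive = inhibition below 50%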
PLK1 PBD inh: Plk1 polo box domain binding inhibitors, primary screen, biochemical, fluorescence polarization; Plk1 PBD phosphopeptide binding; inhibition, %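 (tested at about 20 µM)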; 97,000 compounds, 0.13% hits; in the data active = inhibition above about 34%, passing the limit was not always enough
CYP2C19 inh: blockers of cytochrome P450 2C19 activity – biochemical, luminescence, ADME assay, primary screen | CYP2C19 Supersomes, luciferin-H EGE luminescence, 30 min | AID 778, 2007 | 96,000 compounds, 21% hits | inhibition, % at 5 µM;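 active = CYP2C19 inhibition above a set limit at 5 µM in the primary screen, cut at about 50% in these data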
CYP2C9 activ: human CYP2C9 activators, primary screen, biochemical, luminescence | Cytochrome P450 2C9 (Homo sapiens), P11712 | recombinant CYP2C9, luciferin-H conversion; hits give high values; factor 1 = untreated enzyme, 0 = blocked | activation factor at 5 µM | 96,000 compounds, 1.4% hits | AID 1024, 2008;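 active = activation factor of 2 or more for CYP2C9 at a 5 µM dose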
Of the large screens only hits and unclear results are named; the others gave an inactive call. A selection: hits, their analogues and other compounds. The true share with any hit is near 28%.

COc1ccccc1CN(Cc1nc2ccccc2c(=O)[nH]1)C(=O)Nc1cccc(C)c1	CYP2C9 inhib 57, CYP2C19 inh 67
CCn1cc(S(=O)(=O)CC(=O)Nc2ccc(OC)cc2)c2ccccc21	CYP2C19 inh 56.1 (no result: PLK1 inh, PLK1 PBD inh)
N#CC1=C(N)SC(N)=C(C#N)C1c1ccnc2ccccc12	CYP2C9 inhib 69.5
CCOC(=O)C1=C2N(C)c3ccccc3N2CCC1=O	none
COc1ccc(C2Nc3ccccc3C(=O)N2Cc2ccco2)cc1COc1ccccc1F (stereo not given)	CYP2C9 inhib 99, CYP2C19 inh 90
CN(C)C(=O)c1ccccc1-c1ccccc1	none
COc1ccccc1C1N(c2cc(Cl)ccc2OC)C(=O)C2CCCN21 (stereo not given)	none
COc1ccc(-c2nc(C#N)c(NCC3CCCO3)o2)cc1OC (stereo not given)	CYP2C9 inhib 71, CYP2C19 inh 67
COc1cccc(OC)c1OCCCN1CCOCC1	none
COC(/C=C/Nc1ccc(C)c(C)c1)=C(C#N)C#N	none
C=CCn1c(SCC(=O)NC(=O)NCCC)nnc1C1CCCCC1	CYP2C9 inhib 66, CYP2C19 inh 58
O=C1C2C3C=CC([C@@H]2C(=O)N1c1nccs1)C31CC1 (stereo not given in full)	CYP2C19 inh 76
CCOC(=O)c1ccc(N2CSC3=C(C#N)C(c4ccc(OC)cc4OC)CC(=O)N3C2)cc1 (stereo not given)	CYP2C9 inhib 91, CYP2C19 inh 52
O=[N+]([O-])c1ccccc1CNC(Cc1ccccc1)c1ccccc1 (stereo not given)	CYP2C19 inh 90.0
CCN(CCCNC(=O)c1c(C)cc(=O)oc1C)c1ccccc1	CYP2C9 inhib 83.1, CYP2C19 inh 98.5
O=C(COc1ccccc1Cl)N1CCN(c2ncccn2)CC1	CYP2C19 inh 92
Cc1cc(=O)oc(C)c1C(=O)Nc1ccc(Cl)cn1	none
CC(c1nnc(SCC(=O)N2CCc3ccccc32)n1-c1ccc(Cl)cc1)N(C)C (stereo not given)	CYP2C19 inh 61
CCOc1ccc(C(CCc2ccccc2)NC(=O)c2ccccc2F)cc1OCC (stereo not given)	CYP2C9 inhib 78, CYP2C19 inh 77
Cc1noc(C)c1CSc1nnc(-c2ccccc2F)n1CCc1ccccc1	none
COc1cc(NC2c3ncccc3C(=O)N2Cc2ccco2)cc(OC)c1 (stereo not given)	none
Cc1c(O)c(CN2CCCCC2)cc2c1oc(=O)c1ccccc12	none
Cc1ccc(Nc2nc(N)nc(CN3CCN(C)CC3)n2)cc1	none
CCOc1ccccc1N(CC(=O)OC)S(=O)(=O)c1ccccc1	CYP2C9 inhib 70.9, CYP2C19 inh 50.7
O=C(Cn1c(=O)c2c(ncn2Cc2ccccc2)n(Cc2ccccc2)c1=O)N1CCCC1	CYP2C19 inh 67.0
O=C(NCc1ccccn1)c1coc(=O)c(Br)c1	none
C=CCn1c(SC(C)C(=O)NC2(C#N)CCCCC2)nnc1-c1ccc(OC)cc1 (stereo not given)	none
O=S(=O)(Nc1cccnc1)c1cccc(Cl)c1	none
CC(=O)N1CCc2cc(S(=O)(=O)CCC(=O)Nc3ccc4c(c3)OCCO4)ccc21	none
CCOC(=O)CSc1nnc(CNC(=O)c2cccs2)n1CCc1ccccc1	none
CC(=O)c1noc(C)c1C(=O)Nc1nccs1	none
CCOC(=O)c1ccc(Oc2nc(SC)nc(N(C)C)n2)cc1	none
CN(CC(=O)NCCN1CCN(c2ccccc2)CC1)S(=O)(=O)c1ccc2c(c1)CCC(=O)N2	none
COc1ccc(N2CCN(S(=O)(=O)c3ccc(Cl)c(C(F)(F)F)c3)CC2)cc1	none
Cc1ccccc1Cn1nnc(-c2ccc3c(c2)OCO3)n1	none (no result: CYP2C9 inhib, CYP2C19 activ, CYP2C19 inh, CYP2C9 activ)
CCOc1ccccc1NC(=O)C1CCCN(S(=O)(=O)c2ccc(OC)c(C)c2)C1 (stereo not given)	CYP2C19 inh 92.8
CSc1nc(-c2ccccc2)c(-c2ccccc2)[nH]1	none
O=C(CN1CCOCC1)Nc1ccc(-c2nc3ccccc3[nH]2)cc1	none
Cc1oc(-c2ccccc2F)nc1CN1CCC(C(=O)NCCC2=CCCCC2)CC1	CYP2C9 activ 2.3
CC(=O)c1cccc(NC(=O)C=C(C)C)c1	none
COc1cccc(C(=O)Nc2ccccc2)c1	none
CCOC(=O)c1cnc(SC)nc1Oc1cccc(NS(=O)(=O)c2ccc(C)cc2)c1	CYP2C9 inhib 80.9
COc1cccc(C(C(=O)NC2CCCCC2)N(C(=O)c2ccco2)c2ccc(-n3cnnn3)c(C)c2)c1 (stereo not given)	none (no result: CYP2C9 inhib, CYP2C19 activ, CYP2C19 inh, CYP2C9 activ)
COc1ccc(CC2C(=O)OC(C)(C)OC2=O)cc1	none
NS(=O)(=O)c1ccc(CCNC(=O)C2Cc3ccccc3CN2C(=O)c2ccco2)cc1 (stereo not given)	none
O=C(CCN1CCN(c2ccc(F)cc2)CC1)Nc1ccccc1F	CYP2C9 inhib 60, CYP2C19 inh 66
CCOC(=O)C1C(=O)CC(C)(O)C(C(=O)OCC)C1c1ccccc1OC (stereo not given)	none
O=c1c2ccccc2nc(CSc2ncnc3nc[nH]c23)n1-c1cccc(C(F)(F)F)c1	none
CCCOc1cccc(CN2CCCCC2c2cccnc2)c1 (stereo not given)	CYP2C9 inhib 83.2, CYP2C19 inh 91.6
C=C(C)COc1ccc(-c2n[nH]c(C)c2-c2ccc(Br)cc2)c(O)c1	CYP2C9 inhib 57
Cc1csc(CCc2nc(C)cs2)n1	none
CCOC(=O)C1C(=O)OC(C)(C)C1C(C)C(=O)c1ccccc1 (stereo not given)	CYP2C19 inh 72.7
Cc1ccc(C2=[N+]([O-])C3(CCCCC/C3=N\NC(N)=S)N(O)C2(C)C)o1 (stereo not given)	CYP2C9 inhib 74
O=C(/C=C/c1ncc(C(F)(F)F)cc1Cl)OCc1ccccc1	none
CCOC(=O)c1cccc(NC(=O)C2CCCN2S(=O)(=O)c2cccc3cccnc23)c1 (stereo not given)	CYP2C9 inhib 91.1
N#Cc1c(-c2ccccc2)cc(C2CC2)nc1SCC(=O)c1cccs1	none
Cc1cc(C)nc(NS(=O)(=O)c2ccc(Br)s2)c1	CYP2C19 inh 52
COc1cc(OC)c2nc(C)c3c(c2c1)N(c1ccc(O)cc1)CC3	none
Cc1noc(C)c1C(=O)NCCc1ccc(Cl)cc1	CYP2C9 inhib 54.2, CYP2C19 inh 90.6
COc1cccc(C2N(c3cccc(Cl)c3)C(=O)C3CCCN32)c1 (stereo not given)	CYP2C9 inhib 88.4, CYP2C19 inh 69.7
N#Cc1c(N2CCCCC2)nc(N)c2c(N)nc3c(c12)CC(c1ccccc1)O3 (stereo not given)	CYP2C9 inhib 63.9
O=S(=O)(Nc1nc2ccccc2nc1N1CCN(c2ccccn2)CC1)c1ccc(Cl)cc1	CYP2C9 inhib 100
CCN(CC(=O)Nc1ccc2c(c1)CCC2)Cc1nc2ccccc2c(=O)[nH]1	CYP2C9 inhib 89, CYP2C19 inh 92
Cc1sc2nc(CSc3nc4ccccc4c(=O)n3CCCN3CCOCC3)[nH]c(=O)c2c1C	CYP2C9 inhib 70, CYP2C19 inh 71 (no result: PLK1 inh, PLK1 PBD inh)
